The test system of test [1] is PRMT1 (protein arginine N-methyltransferase 1). Nature of the test: PRMT1 binders on small-molecule microarrays, primary screen, biochemical, small-molecule microarray, 635 nm fluorescence (AID 1088).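 Also: binding of Prmt1 protein to compounds spotted on small-molecule microarray slides.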 The conditions noted are these: small-molecule microarray binding, higher = more signal.
Test [2] in a line: yeast growth modulation, basal conditions, primary screen, YJM789 clinical isolate, OD600, 24 h (AID 1089).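 Also: growth of clinical yeast isolate S. cerevisiae YJM 789 seeded 1000 cells per well; test concentration not given here.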 The conditions noted are these: S. cerevisiae YJM789 growth, higher = more signal, called active from +8 up or from −8 down.
Test [3] is described as follows: fission yeast growth modulation, primary screen, strain 972, OD600, 24 h, no modulator (AID 1090).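 Also: basal condition with compound alone and no growth modifier present; test concentration not given here.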 To be noted: S. pombe 972 growth, higher = more signal, called active from +8 up or from −8 down.
Test [4] can be described thus: S. cerevisiae growth modulation with rapamycin, primary screen, strain BY4716, OD600, 96 h (AID 1091). Also: test concentration not given here. The conditions noted are these: higher = more signal, called active from +8 up or from −8 down.
Test [5] concerns the target Torsin-1A-interacting protein 2 (Homo sapiens) (UniProt Q8NFQ8). Nature of the test: LULL1 binders on small-molecule microarray, primary screen, cell lysate, human LULL1 lysate, 635/667 nm fluorescence (AID 1092).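 Also: probe is lysate of COS7 cells overexpressing human LULL1; score merges per-feature 667 nm fluorescence with signal-to-noise.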 To be noted: hLULL1 lysate binding, 635 nm fluorescence, higher = more signal.
A short description of test [6]: E. coli growth modulation, two-sided OD650, primary screen, E. coli filamentation project, strain DRC41, 24 h (AID 1093).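 Also: MC1000 strain lacking acrAB efflux and sulA so SOS filamentation is blocked; test concentration not given here.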 The conditions noted are these: OD650, 24 h, higher = more signal, called active from +8 up or from −8 down.
Test [7] in a line: small-molecule microarray binders of probe aLefty2, primary screen, biochemical, biotinylated probe, 635/667 nm fluorescence (AID 1094).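 Also: score merges spot fluorescence near 667 nm with spot signal-to-noise ratio.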 To be noted: higher = more signal.
In test [8] the test system is Noggin (protein binding on small-molecule microarray). Nature of the test: Noggin binders on small-molecule microarray, primary screen, biochemical, 635/667 nm fluorescence (AID 1095).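 Also: score merges 667 nm feature fluorescence with signal to noise over triplicate slides.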 To be noted: 635 nm fluorescence, higher = more signal.
For test [9], the target named is Neurogenic locus notch homolog protein 3 (Homo sapiens) (UniProt Q9UM47). Nature of the test: NOTCH3 binders on small-molecule microarray, primary screen, biochemical, 635/667 nm fluorescence (AID 1096). To be noted: NOTCH3 binding, 635 nm fluorescence, higher = more signal.
Chain of Neurogenic locus notch homolog protein 3 (Homo sapiens) (Q9UM47 whole entry, looked up): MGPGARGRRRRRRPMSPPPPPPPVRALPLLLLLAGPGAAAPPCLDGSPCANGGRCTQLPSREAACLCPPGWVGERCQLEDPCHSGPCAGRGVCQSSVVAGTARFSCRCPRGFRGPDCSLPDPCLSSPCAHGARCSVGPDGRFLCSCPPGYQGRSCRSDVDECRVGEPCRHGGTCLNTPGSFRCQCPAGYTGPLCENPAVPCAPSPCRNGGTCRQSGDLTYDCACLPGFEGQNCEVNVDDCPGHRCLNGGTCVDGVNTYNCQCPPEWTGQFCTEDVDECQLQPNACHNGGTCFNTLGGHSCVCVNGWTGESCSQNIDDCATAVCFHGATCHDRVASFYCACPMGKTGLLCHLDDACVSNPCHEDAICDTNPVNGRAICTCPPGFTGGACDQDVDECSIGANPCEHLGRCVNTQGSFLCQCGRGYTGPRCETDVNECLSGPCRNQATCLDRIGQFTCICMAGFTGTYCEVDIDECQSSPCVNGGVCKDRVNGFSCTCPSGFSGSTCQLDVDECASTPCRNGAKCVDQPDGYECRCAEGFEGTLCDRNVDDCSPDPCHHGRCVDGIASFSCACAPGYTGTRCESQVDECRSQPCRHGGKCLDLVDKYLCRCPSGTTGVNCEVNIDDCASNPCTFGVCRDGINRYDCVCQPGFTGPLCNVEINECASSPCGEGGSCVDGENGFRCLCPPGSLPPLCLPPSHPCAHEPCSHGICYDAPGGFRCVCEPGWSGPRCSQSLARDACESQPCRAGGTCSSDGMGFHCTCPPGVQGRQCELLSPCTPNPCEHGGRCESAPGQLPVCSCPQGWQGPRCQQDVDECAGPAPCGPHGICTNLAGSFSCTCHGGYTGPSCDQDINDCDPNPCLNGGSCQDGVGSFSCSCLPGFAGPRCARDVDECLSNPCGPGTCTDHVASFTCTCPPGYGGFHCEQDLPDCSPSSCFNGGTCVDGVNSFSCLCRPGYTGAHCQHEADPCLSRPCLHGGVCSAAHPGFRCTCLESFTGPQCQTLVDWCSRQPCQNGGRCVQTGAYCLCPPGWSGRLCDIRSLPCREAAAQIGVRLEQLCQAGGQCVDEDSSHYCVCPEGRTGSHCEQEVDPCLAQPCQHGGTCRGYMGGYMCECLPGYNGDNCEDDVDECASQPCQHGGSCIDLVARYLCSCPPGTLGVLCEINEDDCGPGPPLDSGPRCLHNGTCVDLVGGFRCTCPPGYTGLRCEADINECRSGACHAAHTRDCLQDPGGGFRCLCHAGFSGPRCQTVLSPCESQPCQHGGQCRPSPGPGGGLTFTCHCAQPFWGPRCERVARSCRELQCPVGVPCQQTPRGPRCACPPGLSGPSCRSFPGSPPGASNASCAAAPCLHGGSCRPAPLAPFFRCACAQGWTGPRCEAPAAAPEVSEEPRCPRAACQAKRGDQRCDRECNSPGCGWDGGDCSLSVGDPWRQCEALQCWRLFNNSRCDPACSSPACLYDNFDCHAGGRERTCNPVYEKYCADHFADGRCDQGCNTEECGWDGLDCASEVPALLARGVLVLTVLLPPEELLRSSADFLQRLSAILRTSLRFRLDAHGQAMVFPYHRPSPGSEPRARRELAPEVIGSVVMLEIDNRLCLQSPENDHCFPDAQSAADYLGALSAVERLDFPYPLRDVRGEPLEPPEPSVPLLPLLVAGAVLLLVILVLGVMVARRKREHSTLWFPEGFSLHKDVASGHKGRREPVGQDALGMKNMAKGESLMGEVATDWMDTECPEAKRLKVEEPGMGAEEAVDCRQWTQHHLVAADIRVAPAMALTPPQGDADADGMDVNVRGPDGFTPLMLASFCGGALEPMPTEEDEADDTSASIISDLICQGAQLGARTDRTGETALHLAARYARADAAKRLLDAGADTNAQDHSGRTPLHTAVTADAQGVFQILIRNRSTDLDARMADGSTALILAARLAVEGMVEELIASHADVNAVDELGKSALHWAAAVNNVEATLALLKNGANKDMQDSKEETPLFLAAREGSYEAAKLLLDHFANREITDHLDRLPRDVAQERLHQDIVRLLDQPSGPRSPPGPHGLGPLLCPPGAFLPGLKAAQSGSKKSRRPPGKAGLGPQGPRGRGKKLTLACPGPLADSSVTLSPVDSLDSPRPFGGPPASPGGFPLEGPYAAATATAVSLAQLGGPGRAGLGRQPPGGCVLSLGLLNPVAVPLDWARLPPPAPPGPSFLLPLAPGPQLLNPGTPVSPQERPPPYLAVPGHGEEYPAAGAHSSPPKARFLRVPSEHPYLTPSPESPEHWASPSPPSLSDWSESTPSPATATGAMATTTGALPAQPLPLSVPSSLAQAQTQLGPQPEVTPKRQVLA
Test [10] is described as follows: small-molecule microarray binders of probe aEGFR, primary screen, biochemical, biotinylated probe, 635/667 nm fluorescence (AID 1097).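 Also: probe is a biotinylated anti-EGFR antibody binding compounds printed on slides; score combines fluorescence near 667 nm and signal to noise of each spot.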 To be noted: higher = more signal.
Test [11] deals with Plasmodium falciparum Sir2 (PF13_0152, Sir2A). Nature of the test: pfSir2 binders on small-molecule microarrays, primary screen, biochemical, small-molecule microarray, 635 nm fluorescence (AID 1098).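 Also: score merges spot fluorescence intensity with its signal-to-noise ratio.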 The conditions noted are these: small-molecule microarray binding, fluorescence 635 nm; higher = more signal.
Test [12] can be described thus: small-molecule microarray binders of probe aDKK1, primary screen, biochemical, biotinylated probe, 635/667 nm fluorescence (AID 1099).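 Also: score merges 667nm spot fluorescence with signal to noise across triplicate slides; reference of the scale not given here.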 The conditions noted are these: higher = more signal.
Test [13] is described as follows: small-molecule microarray binders of probe aCHRDL2, primary screen, biochemical, biotinylated probe, 635/667 nm fluorescence (AID 1100). To be noted: higher = more signal.
A short description of test [14]: splicing luciferase reporter signal modulators, primary screen, spliceosome inhibition project, cell-based, HEK293, splice +/- reporter (AID 1101).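 Also: HEK293 cells carrying a splicing-competent luciferase reporter gene; test concentration not given here.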 To be noted: luminescence, 24 h, higher = more signal, called active from +8 up or from −8 down.
In test [15] the target is Fibroblast growth factor 10 (Homo sapiens) (UniProt O15520). Nature of the test: FGF10 binders on small-molecule microarrays, primary screen, biochemical, small-molecule microarray, 635 nm fluorescence (AID 1102). To be noted: FGF10 binding, fluorescence 635 nm, higher = more signal.
Chain of Fibroblast growth factor 10 (Homo sapiens) (O15520 whole entry, looked up): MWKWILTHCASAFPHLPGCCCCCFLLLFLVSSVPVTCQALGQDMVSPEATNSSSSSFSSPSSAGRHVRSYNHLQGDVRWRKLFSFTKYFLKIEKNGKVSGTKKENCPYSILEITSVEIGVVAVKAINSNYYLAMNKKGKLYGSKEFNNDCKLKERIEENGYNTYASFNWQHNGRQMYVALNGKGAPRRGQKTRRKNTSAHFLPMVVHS
For test [16], the system named is glycogen synthase kinase-3 (GSK3A per assay name; protocol says GSK3B). Nature of the test: GSK3 binders on small-molecule microarrays, primary screen, biochemical, small-molecule microarray, 635 nm fluorescence, GSK3A (AID 1103). Also: the record names both GSK3A and GSK3B. The conditions noted are these: small-molecule microarray binding, fluorescence 635 nm; higher = more signal.
In test [17] the target is Epidermal growth factor receptor (Homo sapiens) (UniProt P00533). Nature of the test: EGFR binders on small-molecule microarrays, primary screen, biochemical, small-molecule microarray, 635 nm fluorescence (AID 1104).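 Also: score merges 667 nm emission intensity with spot signal to noise over triplicate slides.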 To be noted: EGFR binding, higher = more signal.
Chain of Epidermal growth factor receptor (Homo sapiens) (P00533 whole entry, looked up): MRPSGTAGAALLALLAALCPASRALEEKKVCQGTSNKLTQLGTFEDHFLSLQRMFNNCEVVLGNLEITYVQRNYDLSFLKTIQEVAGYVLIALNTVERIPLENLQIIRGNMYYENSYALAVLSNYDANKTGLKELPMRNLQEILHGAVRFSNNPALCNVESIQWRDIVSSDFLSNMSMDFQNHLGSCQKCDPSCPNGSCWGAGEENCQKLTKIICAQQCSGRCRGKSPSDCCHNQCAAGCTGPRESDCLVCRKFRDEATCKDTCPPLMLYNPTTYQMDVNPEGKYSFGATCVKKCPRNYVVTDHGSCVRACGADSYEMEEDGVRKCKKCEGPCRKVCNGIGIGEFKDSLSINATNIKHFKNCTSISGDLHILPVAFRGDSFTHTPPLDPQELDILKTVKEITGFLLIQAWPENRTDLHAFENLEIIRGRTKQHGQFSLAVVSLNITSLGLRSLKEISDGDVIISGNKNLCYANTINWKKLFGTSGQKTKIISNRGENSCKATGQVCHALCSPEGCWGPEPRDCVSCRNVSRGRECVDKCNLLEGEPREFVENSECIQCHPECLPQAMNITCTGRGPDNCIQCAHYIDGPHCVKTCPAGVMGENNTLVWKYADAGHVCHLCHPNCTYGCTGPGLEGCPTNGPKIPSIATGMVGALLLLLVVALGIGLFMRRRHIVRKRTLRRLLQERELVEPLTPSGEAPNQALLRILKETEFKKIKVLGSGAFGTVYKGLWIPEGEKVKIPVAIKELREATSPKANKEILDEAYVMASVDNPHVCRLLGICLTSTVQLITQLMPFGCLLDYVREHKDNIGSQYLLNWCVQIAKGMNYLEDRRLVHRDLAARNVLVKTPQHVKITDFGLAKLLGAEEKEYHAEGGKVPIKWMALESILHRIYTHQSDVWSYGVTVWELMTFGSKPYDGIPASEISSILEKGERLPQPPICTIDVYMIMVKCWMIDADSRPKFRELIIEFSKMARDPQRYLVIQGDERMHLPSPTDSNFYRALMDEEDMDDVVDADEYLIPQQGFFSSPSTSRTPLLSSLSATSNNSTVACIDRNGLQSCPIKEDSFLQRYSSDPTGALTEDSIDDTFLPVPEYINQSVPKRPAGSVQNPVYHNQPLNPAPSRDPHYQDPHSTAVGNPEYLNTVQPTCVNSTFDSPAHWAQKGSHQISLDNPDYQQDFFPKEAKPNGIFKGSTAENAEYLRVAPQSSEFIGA
The target of test [18] is Follistatin-related protein 3 (Homo sapiens) (UniProt O95633). Nature of the test: FSTL3 binders on small-molecule microarrays, primary screen, biochemical, small-molecule microarray, 635 nm fluorescence (AID 1105).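 Also: score merges emission near 667 nm and signal to noise per printed spot across three slides.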 To be noted: FSTL3 binding, higher = more signal.
Chain of Follistatin-related protein 3 (Homo sapiens) (O95633 whole entry, looked up): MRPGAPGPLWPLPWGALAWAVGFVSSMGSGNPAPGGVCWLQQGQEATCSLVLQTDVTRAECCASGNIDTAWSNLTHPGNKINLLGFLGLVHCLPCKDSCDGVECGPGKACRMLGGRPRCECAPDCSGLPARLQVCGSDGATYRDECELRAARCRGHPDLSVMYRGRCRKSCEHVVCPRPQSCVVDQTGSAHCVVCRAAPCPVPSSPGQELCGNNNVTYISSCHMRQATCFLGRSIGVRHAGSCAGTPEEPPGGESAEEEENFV
In test [19] the target is Dickkopf-related protein 1 (Homo sapiens) (UniProt O94907). Nature of the test: DKK1 binders on small-molecule microarrays, primary screen, biochemical, small-molecule microarray, 635 nm fluorescence scan (AID 1106).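 Also: score merges emission near 667 nm with signal to noise over three replicate slides.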 To be noted: DKK1 binding, higher = more signal.
Chain of Dickkopf-related protein 1 (Homo sapiens) (O94907 whole entry, looked up): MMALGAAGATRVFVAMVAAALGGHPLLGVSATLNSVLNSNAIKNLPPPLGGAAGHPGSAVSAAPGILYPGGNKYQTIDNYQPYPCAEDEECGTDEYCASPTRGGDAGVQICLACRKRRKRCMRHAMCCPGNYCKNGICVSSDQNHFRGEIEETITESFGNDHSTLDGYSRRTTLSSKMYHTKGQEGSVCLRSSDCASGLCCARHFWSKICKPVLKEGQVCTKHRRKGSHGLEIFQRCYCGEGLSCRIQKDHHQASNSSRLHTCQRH
Test [20] deals with Inhibin beta A chain (activin A). Nature of the test: INHBA (activin A) binders on microarrays, primary screen, biochemical, small-molecule microarray, 635 nm fluorescence scan (AID 1107).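 Also: mouse activin A protein probed at 4.33 µg/mL on printed slides; score merges bound-protein fluorescence near 667 nm with spot signal-to-noise.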 The conditions noted are these: small-molecule microarray binding, higher = more signal.

The source made the active and inactive calls.

For five compounds, composite z-score and z-score results are on record in PubChem BioAssay.

Chain of Torsin-1A-interacting protein 2 (Homo sapiens) (Q8NFQ8 whole entry, looked up): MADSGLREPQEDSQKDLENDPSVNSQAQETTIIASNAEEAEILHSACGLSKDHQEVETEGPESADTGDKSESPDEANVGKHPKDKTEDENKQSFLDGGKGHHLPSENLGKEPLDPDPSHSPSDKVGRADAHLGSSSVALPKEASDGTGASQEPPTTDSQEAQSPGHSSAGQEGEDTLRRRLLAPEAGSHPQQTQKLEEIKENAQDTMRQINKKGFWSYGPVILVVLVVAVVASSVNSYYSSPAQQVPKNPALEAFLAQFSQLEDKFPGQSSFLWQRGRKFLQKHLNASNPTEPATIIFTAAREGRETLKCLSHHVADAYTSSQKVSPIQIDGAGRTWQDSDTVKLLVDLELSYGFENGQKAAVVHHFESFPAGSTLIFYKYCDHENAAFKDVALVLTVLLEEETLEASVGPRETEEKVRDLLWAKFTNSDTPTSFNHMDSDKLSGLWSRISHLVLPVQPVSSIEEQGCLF

For the compound `CC(C)C(CO)N1C(=O)[C@]2(C)C3C(=O)OCCC/C=C\[C@H]3OC23C=CCN(c2ccc(Cl)cc2)C(=O)[C@@H]13` (stereo not given in full), the composite z-score is 0.88 in [1]; 3.28 in test [5]; -0.0458 in test [7]; -0.608 in test [8]; 0.0253 in test [9]; -0.155 in test [10]. Also, the composite z-score in test [11] was 1.11; in test [12], -0.095; in test [13] it was 0.38; in test [15] it was -0.382; in [16] it was -0.028; in [17], -0.599. Besides, the composite z-score in [18] was -0.518; in test [19] it was -0.821; in test [20], 0.717. Moreover, the z-score was -0.579 (inactive) in test [2]; -1.14 (inactive) in test [3]; -0.268 (inactive) in [4]; -0.718 (inactive) in [6]; 0.242 (inactive) in [14].
Regarding `CC(C)(C)N1CC=CC23O[C@@H]4C=CCOC(=O)[C@@H]4[C@H]2C(=O)N(CCCO)[C@@H]3C1=O` (stereo not given in full), the composite z-score in test [1] was -0.768; in test [5], -0.558; in test [7], -0.147; in test [8], -1.62; in test [9], -1.54; in test [10] it was -0.314. The composite z-score in test [11] is 1.43; in test [12] it was -0.451; in test [13] it was 0.726; in test [15], -1.3; in test [16], -1.13; in [17] it was -1.66. The composite z-score was -1.69 in test [18], -1.26 in test [19] and 0.301 in test [20]. Moreover, the z-score was 0.149 (inactive) in [2]; 0.0155 (inactive) in test [3]; -0.288 (inactive) in [4]; 1.27 (inactive) in [6]; -1.28 (inactive) in test [14].
On to `NC(=O)NCC#Cc1ccc2c(c1)[C@]1(C(=O)N2)[C@H](c2ccc(O)cc2)N2[C@H](c3ccccc3)[C@H](c3ccccc3)OC(=O)[C@H]2[C@@H]1C(=O)Nc1nc2ccccc2s1`, for which the composite z-score is 1.39 in [1]; 1.07 in test [5]; 0.122 in [7]; 1.05 in test [8]; 0.362 in [9]; -0.0975 in test [10]. Also, the composite z-score was 0.836 in test [11]; 0.645 in test [12]; 0.985 in test [13]; 1.25 in test [15]; 0.0394 in test [16]; 0.581 in test [17]. Further, the composite z-score in test [18] was 1.05; in test [19], 0.666; in test [20] it was 1.17. In addition, the z-score in test [2] is 4.88 (inactive); in test [3] it was 4.35 (inactive); in test [4], 8.57 (active); in [6], 1.06 (inactive); in test [14], 1.11 (inactive).
In the case of `COc1ccc([Si](C)(C)[C@@H]2[C@@H](CCO)O[C@]3(C(=O)N(Cc4cccc(N5C(=O)c6ccccc6Oc6ccccc65)c4)c4ccccc43)[C@H]2C)cc1`, the composite z-score in test [1] was 1.17; in test [5], 1.46; in test [7], -0.0666; in test [8], -0.224; in test [9] it was 0.0578; in test [10] it was -0.281. Further, the composite z-score in test [11] is 0.307; in test [12] it was 0.0163; in [13], 0.444; in [15], -0.502; in [16], -0.735; in test [17], -0.717. Besides, the composite z-score in test [18] is -0.491; in [19] it was -0.812; in test [20], 0.233. Besides, the z-score is 2.79 (inactive) in test [2]; -0.483 (inactive) in [3]; 36.9 (active) in test [4]; 1.21 (inactive) in test [6]; -1.19 (inactive) in [14].
Regarding `CC(C)N1CC=CC23O[C@@H]4C=CCCOC(=O)C4[C@H]2C(=O)N(CCO)[C@@H]3C1=O` (stereo not given in full), the composite z-score in test [1] was 0.291; in test [5], -0.805; in test [7], -0.145; in test [8] it was -0.736; in test [9], -0.362; in test [10], -0.203. Further, the composite z-score in test [11] is 0.154; in [12], -0.377; in [13] it was -0.0034; in [15], 0.107; in test [16] it was -0.504; in test [17] it was -0.458. The composite z-score in test [18] is -0.762; in [19] it was -0.155; in [20], -0.101. The z-score in test [2] is -0.631 (inactive); in test [3], -0.349 (inactive); in [4] it was -1.2 (inactive); in [6], 2.99 (inactive); in test [14], -1.22 (inactive).
